Experimental data: PubChem BioAssay (NCI)
This is part of a sample that, as a whole, favours compounds with a hit. Of some 83,000 tested, about 20% had one in any assay.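 Note: values are percent growth. 100 is the growth of untreated cells, values between 100 and 0 indicate rising inhibition; between -100 and 0 indicates cell death.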 Active and inactive are the calls of the source. How the source made its calls: active means growth percent below 10; inactive means the rest.

Legend:
Assay in all cases: NCI-60 one-dose screen, 48 h (100 = growth as untreated, 0 = no growth, -100 = all killed)
Details in all cases: 10 µM unless noted
NCI-H23 lung = test system: NCI-H23 lung
NCI-H226 lung = test system: NCI-H226 lung
NCI-H322M lung = test system: NCI-H322M lung
HOP-62 NSCLC = test system: HOP-62 NSCLC
NCI-H460 lung = test system: NCI-H460 lung
HOP-92 NSCLC = test system: HOP-92 NSCLC
NCI-H522 lung = test system: NCI-H522 lung
A549/ATCC NSCLC = test system: A549/ATCC NSCLC
786-0 renal = test system: 786-0 renal
COLO 205 colon = test system: COLO 205 colon
DU-145 prostate = test system: DU-145 prostate
K-562 leukemia = test system: K-562 leukemia
MALME-3M melanoma = test system: MALME-3M melanoma
MDA-MB-231 breast = test system: MDA-MB-231 breast
RXF 393 renal = test system: RXF 393 renal
SF-268 CNS = test system: SF-268 CNS
SF-295 CNS = test system: SF-295 CNS
SF-539 CNS = test system: SF-539 CNS
UACC-257 melanoma = test system: UACC-257 melanoma

Measured: growth

CNC=O
inactive: NCI-H23 lung 85.7% | NCI-H226 lung 102% | NCI-H322M lung 97.5% | HOP-62 NSCLC 107% | NCI-H460 lung 101% | HOP-92 NSCLC 92% | NCI-H522 lung 94.9% | A549/ATCC NSCLC 88.8% | 786-0 renal 102% | COLO 205 colon 97.7% | DU-145 prostate 77.9% | K-562 leukemia 107% | MALME-3M melanoma 97% | MDA-MB-231 breast 98.7% | RXF 393 renal 42.3% | SF-268 CNS 99.3% | SF-295 CNS 96.8% | SF-539 CNS 88.8% | UACC-257 melanoma 91.1%

CC1=CC(=O)C(C(C)C)=CC1=Nc1cc(Br)c(O)c(Br)c1
inactive: NCI-H23 lung 25.7% | NCI-H226 lung 84.1% | NCI-H322M lung 53.6% | HOP-62 NSCLC 12.7% | HOP-92 NSCLC 35.5% | NCI-H522 lung 55% | A549/ATCC NSCLC 28.2% | COLO 205 colon 144% | MALME-3M melanoma 96.6% | SF-268 CNS 27% | SF-295 CNS 17% | UACC-257 melanoma 95.5%
active: NCI-H460 lung 5.15% | 786-0 renal 9.71% | DU-145 prostate 3.08% | K-562 leukemia 0.315% | MDA-MB-231 breast 7.91% | RXF 393 renal 5.99% | SF-539 CNS -33.6%

COc1cc(C2CC(c3ccc(Nc4nc(Nc5ccc(F)cc5)nc(Nc5ccc(Cl)cc5)n4)cc3)=NN2C(C)=O)cc(OC)c1OC (configuration not stated)
inactive: NCI-H23 lung 68.8% | NCI-H226 lung 67.9% | NCI-H322M lung 84.8% | HOP-62 NSCLC 72.3% | NCI-H460 lung 77.9% | HOP-92 NSCLC 51.8% | NCI-H522 lung 73.8% | A549/ATCC NSCLC 50.8% | 786-0 renal 87.2% | COLO 205 colon 58% | DU-145 prostate 110% | K-562 leukemia 44.2% | MALME-3M melanoma 67.9% | MDA-MB-231 breast 77.8% | RXF 393 renal 71.5% | SF-268 CNS 90.4% | SF-295 CNS 339% | SF-539 CNS 84.6% | UACC-257 melanoma 122%

COc1cccc(-c2cnco2)c1OCc1c(C)c(COc2c(OC)cccc2-c2cnco2)c(C)c(COc2c(OC)cccc2-c2cnco2)c1C
inactive: NCI-H23 lung 71.5% | NCI-H226 lung 21.8% | NCI-H322M lung 70.7% | HOP-62 NSCLC 42.1% | NCI-H460 lung 52.2% | NCI-H522 lung 33.9% | A549/ATCC NSCLC 51.8% | COLO 205 colon 83.4% | DU-145 prostate 73.2% | K-562 leukemia 85% | MALME-3M melanoma 43.5% | MDA-MB-231 breast 30.5% | RXF 393 renal 45.7% | SF-268 CNS 53.7% | SF-295 CNS 82.1% | SF-539 CNS 19.3% | UACC-257 melanoma 58.4%
active: HOP-92 NSCLC -6.35% | 786-0 renal 2.94%

CC(C)OC(=O)NNC(=O)c1ccncc1
inactive: NCI-H23 lung 105% | NCI-H226 lung 107% | NCI-H322M lung 92.3% | HOP-62 NSCLC 108% | NCI-H460 lung 106% | HOP-92 NSCLC 113% | NCI-H522 lung 88.9% | A549/ATCC NSCLC 105% | 786-0 renal 104% | COLO 205 colon 110% | DU-145 prostate 111% | K-562 leukemia 110% | MALME-3M melanoma 93% | MDA-MB-231 breast 108% | RXF 393 renal 120% | SF-268 CNS 104% | SF-295 CNS 113% | SF-539 CNS 97.2% | UACC-257 melanoma 105%

COc1ccc(-c2cc(-c3ccc(Nc4nc(Nc5ccccc5)nc(Nc5ccc(Cl)cc5)n4)cc3)nc(N)c2C#N)cc1
active: NCI-H23 lung -6.72% | NCI-H226 lung -60.9% | HOP-62 NSCLC -31.1% | HOP-92 NSCLC -67.6% | NCI-H522 lung -3.64% | 786-0 renal -81% | K-562 leukemia 4.07% | MALME-3M melanoma -76.6% | MDA-MB-231 breast -27.4% | RXF 393 renal -12.1% | SF-268 CNS -26.4% | SF-539 CNS -54.9% | UACC-257 melanoma -11.4%
inactive: NCI-H322M lung 42.2% | NCI-H460 lung 24.6% | A549/ATCC NSCLC 38.2% | COLO 205 colon 12.5% | DU-145 prostate 33% | SF-295 CNS 34.4%

NS(=O)(=O)c1cn(-c2ncnc3nc[nH]c23)ccc1=O
inactive: NCI-H23 lung 94.2% | NCI-H226 lung 78% | NCI-H322M lung 94.5% | HOP-62 NSCLC 94.9% | NCI-H460 lung 112% | HOP-92 NSCLC 82.7% | NCI-H522 lung 51.2% | A549/ATCC NSCLC 36% | 786-0 renal 96.9% | COLO 205 colon 100% | DU-145 prostate 103% | K-562 leukemia 84.6% | MALME-3M melanoma 82.9% | MDA-MB-231 breast 89.3% | RXF 393 renal 130% | SF-268 CNS 93.3% | SF-295 CNS 49.3% | SF-539 CNS 105% | UACC-257 melanoma 138%

COc1ccc(-c2cc(-c3ccc(Nc4nc(Nc5ccccc5)nc(Nc5ccc(Cl)cc5)n4)cc3)nc(N)n2)cc1
inactive: NCI-H23 lung 56.6% | NCI-H226 lung 81.2% | NCI-H322M lung 83.3% | HOP-62 NSCLC 57.2% | NCI-H460 lung 61.6% | HOP-92 NSCLC 37.6% | NCI-H522 lung 76.3% | A549/ATCC NSCLC 79.5% | 786-0 renal 51.5% | COLO 205 colon 68.4% | DU-145 prostate 100% | K-562 leukemia 23.7% | MALME-3M melanoma 79.2% | MDA-MB-231 breast 49% | RXF 393 renal 75.6% | SF-268 CNS 75.8% | SF-295 CNS 64.1% | SF-539 CNS 76.9% | UACC-257 melanoma 77.1%
